Measurements as given in PubChem BioAssay (NCATS).
Records with an inconclusive call do not appear. Values without a mark were called inactive. Activity calls are given as the source filed them. Calls come from the whole dose curve; as a rule, active = well fitted inhibition curve with a large enough effect; inconclusive = small, poorly fitted or top-dose-only effect; inactive = no such curve, though single readings can be large or run the other way.

Assay: qHTS for Inhibitors of the Aldehyde Dehydrogenase Family (ALDH1A2, ALDH1A3, ALDH2, ALDH3A1) (AID 2061307); note: nearly all actives have a fitted effect of over 50% in size; for Potency: test system not described further here
Conditions: ALDH inhibition qHTS; series mostly up to 50.3 µM; activity change, negative = inhibition: at the top concentration
% is set by controls: 0 for no effect and ±100 for the full control effect; potency is the fitted concentration of half-maximal effect.

Row | SMILES | Potency | activity change, negative = inhibition
1 | Cc1ccc(NC(=O)Cc2c(C)nn(C)c2C)cc1F | 10 µM (active) | –
2 | COC(=O)c1ccc(CNc2ncnc3ccccc23)cc1 | 0.708 µM (active) | –
3 | N#Cc1cccc(-c2ccc3nc(-c4ccccc4)cn3c2)c1 | – | -1.96% [at 34.4 µM]
4 | O=C1NC(c2ccc(N3CCOCC3)cc2)(c2ccsc2)CC(O)=C1Sc1ccccc1Cl (stereo not given) | – | -25.9%
5 | O=C(Nc1ccc(S(=O)(=O)N2CCOCC2)cc1)c1ccc(CN2CCc3ccccc3C2)cc1 | – | 13.7%
6 | COc1ccc(CCNC(=O)c2ccc3nnc(-c4ccc([S+](C)(=O)[O-])cc4)n3c2)cc1 | – | -48.3% [at 34.4 µM]
7 | O=C1C[C@](c2ccc(N3CCOCC3)cc2)(c2ccsc2)NC(=O)C1Sc1ccccc1Cl (stereo not given in full) | – | -27.4%
8 | CC(=O)c1c(C)[nH]c2ccc(O)cc12 | – | 4.59% [at 34.4 µM]
9 | COCCn1cc(NC(=O)CSC(C)C)ccc1=O | – | -14.5%
10 | COc1ccc(CC2NCCC3=CC(=O)CCC32)cc1O (stereo not given) | – | 0%
11 | O=C(N/N=C/c1ccc(Sc2ccccn2)o1)c1cccc(F)c1 | 15.9 µM (active) | –
12 | COc1ccccc1C(=O)Nc1nnc(SCc2cc(=O)c3ccccc3[nH]2)s1 | 3.98 µM (active) | –
13 | Cc1ccc2c(c1)/C(=C\C(=O)c1cccnc1)C(=O)N2 | – | 4.36%
14 | Cc1ccc(CNS(=O)(=O)c2ccc3c(c2)CN(C(=O)c2cccnc2)CC3)o1 | – | -26% [at 34.4 µM]
15 | Cc1cc(NC(=O)c2cscn2)ccc1C(=O)O | – | -13.7% [at 34.4 µM]
16 | Clc1ccc(-c2noc3ncnc(N4CCCCC4)c23)cc1 | 11.3 µM (active) | –
17 | O=C(Nc1cc(C(F)(F)F)ccc1Cl)c1nc2ccccc2nc1N1CCCCC1 | – | -39.3% [at 34.4 µM]
18 | COc1ccccc1CNC(=O)c1ccccc1N | – | -12.6%
19 | COc1cccc(N2CCN(c3ncnc4c3c(-c3ccccc3)cn4-c3cccc(C(F)(F)F)c3)CC2)c1 | – | -20.3% [at 34.4 µM]
20 | Cc1n[nH]c(C)c1-n1c2c(cc(-c3nc(-c4ccc(Cl)cc4)cs3)c1=O)C(=O)CC(C)(C)C2 | – | -6.05%

Row | SMILES | Potency | activity change, negative = inhibition
21 | Fc1cc(Cn2cnc3ccccc32)ccc1Cl | 11.2 µM (active) | –
22 | COc1ccc(-n2ccc(CNc3cccc(F)c3C#N)n2)cc1 | – | -28.1% [at 34.4 µM]
23 | O=C(Nc1cccnc1)c1nccs1 | – | -0.621%
24 | Fc1ccc(Cn2cnc3ccccc32)cc1Cl | 8.96 µM (active) | –
25 | O=C(Nc1cccc(Nc2ccccc2)c1)c1ccc(-c2cccc([N+](=O)[O-])c2)o1 | 1.27 µM (active) | –
26 | O=C(O)c1cccc(Nc2ncnc3sccc23)c1 | – | 0% [at 34.4 µM]
27 | Brc1ccc(CN2CCC(N(CCc3ccccc3)Cc3ccccc3)CC2)cc1 | – | -13.6%
28 | CCOc1ccc(NC(=O)CSCC(=O)Nc2ccc(C)cc2)cc1 | – | -9.3%
29 | Nc1nc2c(s1)C(c1ccccc1)CC(=O)N2 (stereo not given) | 11.3 µM (active) | –
30 | Cn1ccc(=Nc2ccc(NC(=O)c3ccc(N=c4ccn(C)c5ccc([N+](=O)[O-])cc45)cc3)cc2)cc1 | 8.96 µM (active) | –
31 | Clc1ccc(Cn2cnc3ccccc32)cc1 | 14.1 µM (active) | –
32 | O=C(Nc1ncc(CN2CCOCC2)s1)c1ccc(-c2cccc([N+](=O)[O-])c2)o1 | 28.2 µM (active) | –
33 | CC(=O)Nc1ccc(OCc2cn(CC(=O)c3ccc(O)cc3)nn2)cc1 | – | -16.1%
34 | N#Cc1cccc(NC(=O)N2C[C@@H]3C[C@H](C2)c2ccc(-c4ccc(OC(F)(F)F)cc4)c(=O)n2C3)c1 | – | -16.3% [at 34.4 µM]
35 | COc1ccc([N+](=O)[O-])c(S(=O)(=O)c2ccc(C)cc2)n1 | 2.25 µM (active) | –
36 | COC(=O)c1ccc2c(c1)CCN2C(=O)c1cnn(-c2ccccc2)c1 | – | -31.1% [at 34.4 µM]
37 | Cc1ccc(C)n1-c1ccccc1C(=O)O | – | -27.7%
38 | CC(NC(=O)c1ccco1)c1nc(-c2ccccc2)no1 (stereo not given) | – | -45.8% [at 34.4 µM]
39 | COc1ccc(-n2ncc3c2CCCC3NC(=O)c2cc(NC(C)=O)ccn2)cc1 (stereo not given) | – | -3.01%
40 | COc1ccc(NC(=O)c2ccc(N3CCOCC3)nc2)cc1 | – | -43.3% [at 34.4 µM]
